ADAM10 inh = ADAM10 inhibition, QFRET primary screen; O14672; recombinant ADAM10, EDANS/DABCYL FRET peptide cleavage, 3 h; inhibition, % at 7 µM; hit rate 0.62% among 370,000;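 active = inhibition above a per-campaign cutoff equal to the mean of compounds falling between control-based bounds plus 3 SD, cut at about 20% in these data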
PLCb3 inh = blocks human PLC-beta3 enzyme activity | inhibition, % at 12.2 µM | AID 720704 | hit rate 0.18% among 370,000 | Q01970 | Purified PLC-beta3, fluorogenic substrate, fluorescence; in the data active = inhibition above about 11%
ADAM17 inh = ADAM17 inhibition, QFRET primary screen. P78536. inhibition, % at 6.95 µM. recombinant ADAM17, EDANS/DABCYL FRET peptide cleavage. hit rate 0.83% among 370,000;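 active = inhibition above the mean of compounds lying between control limits plus 3 SD, set per campaign, cut at about 8.5% in these data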
KLK7 zymogen act = activators of human kallikrein-7 zymogen; purified proKLK7, EDANS-DABCYL substrate fluorescence; 100% is mature enzyme control, 0% vehicle; activation, % at 7 µM; hit rate 0.9% among 370,000;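 active = activation above the mean of all tested compounds plus 3 SD, computed per campaign excluding outliers beyond control limits, cut at about 13% in these data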
PLCg1 inh = PLC-gamma1 (human) inhibition, primary screen. hit rate 0.84% among 370,000. inhibition, % at 12.2 µM. P19174. purified PLC-gamma1, fluorogenic substrate, fluorescence. AID 720700; in the data active = inhibition above about 9.5%
Target sequence (P19174 whole entry, looked up): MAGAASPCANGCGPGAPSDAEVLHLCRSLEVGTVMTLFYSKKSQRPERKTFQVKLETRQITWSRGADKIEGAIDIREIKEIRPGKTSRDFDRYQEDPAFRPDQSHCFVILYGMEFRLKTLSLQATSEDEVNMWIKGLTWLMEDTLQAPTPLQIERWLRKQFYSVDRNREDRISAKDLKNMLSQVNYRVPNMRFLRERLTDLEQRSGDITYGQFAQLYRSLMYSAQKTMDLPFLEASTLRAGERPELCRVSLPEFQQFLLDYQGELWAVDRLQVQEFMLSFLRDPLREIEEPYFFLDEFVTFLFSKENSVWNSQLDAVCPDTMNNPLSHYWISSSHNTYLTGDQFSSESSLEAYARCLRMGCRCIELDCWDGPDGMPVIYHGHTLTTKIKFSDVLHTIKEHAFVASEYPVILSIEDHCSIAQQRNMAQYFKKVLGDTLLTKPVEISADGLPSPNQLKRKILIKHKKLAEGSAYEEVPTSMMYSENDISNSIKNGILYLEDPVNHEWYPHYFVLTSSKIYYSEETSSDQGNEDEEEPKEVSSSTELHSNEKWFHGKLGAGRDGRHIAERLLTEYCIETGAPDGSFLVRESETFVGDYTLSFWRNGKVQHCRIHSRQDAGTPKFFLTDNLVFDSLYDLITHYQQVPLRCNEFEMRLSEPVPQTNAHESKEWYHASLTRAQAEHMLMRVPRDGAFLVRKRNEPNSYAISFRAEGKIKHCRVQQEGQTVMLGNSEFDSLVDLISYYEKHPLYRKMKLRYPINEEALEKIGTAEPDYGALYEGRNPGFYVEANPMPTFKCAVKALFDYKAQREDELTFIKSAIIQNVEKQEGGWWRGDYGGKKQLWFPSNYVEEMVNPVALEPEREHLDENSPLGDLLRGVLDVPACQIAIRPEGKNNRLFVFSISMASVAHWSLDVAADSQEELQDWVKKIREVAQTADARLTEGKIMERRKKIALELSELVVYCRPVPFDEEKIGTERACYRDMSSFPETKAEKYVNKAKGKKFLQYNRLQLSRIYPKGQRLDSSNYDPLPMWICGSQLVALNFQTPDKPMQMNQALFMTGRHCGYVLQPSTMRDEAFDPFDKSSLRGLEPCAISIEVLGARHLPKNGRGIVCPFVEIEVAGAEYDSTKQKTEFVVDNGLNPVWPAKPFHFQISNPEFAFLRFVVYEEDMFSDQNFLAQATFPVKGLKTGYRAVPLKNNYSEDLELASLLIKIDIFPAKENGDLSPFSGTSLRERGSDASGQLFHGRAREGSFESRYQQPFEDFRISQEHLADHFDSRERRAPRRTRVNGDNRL
KLK7 act conf = confirmation of human kallikrein-7 zymogen activators; activation, % at 7 µM; shares compounds with KLK7 zymogen act; purified proKLK7, EDANS-DABCYL substrate fluorescence; scaled: vehicle 0, mature enzyme 100; hit rate 68% among 3,200;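 active = activation, as change over the incubation, above the mean of all tested compounds plus 3 SD, cut at about 13% in these data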
EDANS interfere = optically interferes with EDANS-DABCYL signal, flagging KLK7 hits. shares compounds with KLK7 zymogen act. EDANS-DABCYL substrate fluorescence interference, no enzyme, 4 h; solvent 0%, active enzyme control 100%. activation, % at 7 µM. hit rate 80% among 3,200. AID 686952;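 active = activation above the all-compound mean plus 3 SD, ignoring values outside control-based bounds, cut at about 4.8% in these data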;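 also: value is the 4 h activation minus the activation read at time zero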
K7 EDANS ctr = EDANS fluorescence interference in dose response, no enzyme | EC50, µM | EDANS-DABCYL peptide fluorescence interference | shares compounds with KLK7 zymogen act | hit rate 20% among 250;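 active = compounds that raise the fluorescence signal in this interference counterscreen, with EC50 at or below 10 µM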;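 also: intact quenched peptide substrate alone read at 355 nm excitation and 520 nm emission; signal is fluorescence gain from T0 to T4 after four hours at room temperature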
Each line names hits and unclear results; the compound was inactive in the other large screens (follow-up assays come after a bar, where shown). Sampled rows, rich in hits. Any-hit rate of the full collection: about 2.9%.

O=C(Nc1ccccc1C(=O)Nc1ccccc1C(=O)NCc1ccco1)c1ccco1	KLK7 zymogen act 20 | KLK7 act conf inactive | EDANS interfere inactive
CN1CCN(Cc2c(O)ccc3cc(Br)ccc23)CC1	none
OCCNc1c2ccccc2nc2c(F)c(F)c(F)c(F)c12	KLK7 zymogen act 18 | KLK7 act conf 19 | EDANS interfere 8.6 | K7 EDANS ctr inactive
C[C@H](NC(=O)N1CCn2c1nc1ccccc12)C(=O)NCc1ccc2c(c1)OCO2	none
COC(=O)Cc1c(C)c2ccc(O)c(CN3CCCC(C)C3)c2oc1=O (stereo not drawn)	KLK7 zymogen act 53 | KLK7 act conf 76 | EDANS interfere 75
CCCCNC(=O)C[C@H]1C[C@@]2(C(=O)OC)C(=C[C@H](C(C)(C)C)O[C@@H]2C)N(Cc2ccco2)C1=O	none
CCOc1cc2c(cc1/C=C/C(=O)O)OC(C)C2 (stereo not drawn)	KLK7 zymogen act 62 | KLK7 act conf 72 | EDANS interfere 69
Cc1cc(C)cc(OCC(=O)NCC2CCCO2)c1 (stereo not drawn)	none
O=C(C1=C[C@H](c2ccc(C(F)(F)F)cc2)C[C@H](OCc2ccc(CO)cc2)O1)N1CCN(Cc2ccc3c(c2)OCO3)CC1	none
COc1ccc(N2CC(C)(C)[C@H](CC(=O)Nc3ccccc3)C2=O)cc1	none
C(=N\Nc1ncnc2sc3c(c12)CCC3)/c1ccncc1	none
CCNc1cc2oc(=O)c(CN3CCOCC3)c(C)c2cc1C	KLK7 zymogen act 43 | KLK7 act conf 69 | EDANS interfere 78
Cc1ccc(S(=O)(=O)NC(=O)C2(C)CCN2C(=O)C2(c3ccc(Cl)cc3)CCC2)nc1 (stereo not drawn)	none
C[C@H](CO)N1C[C@H](C)[C@@H](CN(C)C(=O)Oc2ccccc2)OCc2cn(nn2)CCCC1=O	none
Cc1cccc(C)c1OCc1cccc(C2Nc3ccccc3C(=O)N2Cc2ccco2)c1 (stereo not drawn)	none (no result: KLK7 zymogen act)
O=C(COC(=O)C1=COCCO1)Nc1cccc(Oc2ccccc2)c1	none
CCN1C(=O)c2cccc3c(S(=O)(=O)NC(Cc4ccccc4)C(=O)O)ccc1c23 (stereo not drawn)	KLK7 zymogen act 51 | KLK7 act conf 66 | EDANS interfere 67
CCN1C(=O)c2cccc3c(S(=O)(=O)N4CCCC4C(=O)O)ccc1c23 (stereo not drawn)	KLK7 zymogen act 37 | KLK7 act conf 22 | EDANS interfere 24
CC(C)CCNc1c(-c2cccs2)nc2ccccn12	KLK7 zymogen act 143.6 | KLK7 act conf inactive | EDANS interfere inactive
CN1CCN(S(=O)(=O)c2cccc(C(=O)Nc3sc4c(c3-c3nc5ccccc5[nH]3)CCCC4)c2)CC1	KLK7 zymogen act 50 | KLK7 act conf inactive | EDANS interfere 12
C/C=C/C(=O)N1CCc2cc(S(=O)(=O)N(C)Cc3ccco3)ccc21	none
CN1C(=O)[C@@](O)(c2cccn2C)c2cc(Cl)ccc21	none
Cc1[nH]nc2c1C(c1ccc(F)cc1)C1=C(CC(C)(C)CC1=O)N2 (stereo not drawn)	KLK7 zymogen act 14 | KLK7 act conf inactive | EDANS interfere 12
CCn1c(=N)c(C(=O)NC)cc2c(=O)n3cccc(C)c3nc21	KLK7 zymogen act 76 | KLK7 act conf 67 | EDANS interfere 73
COCCCn1c(=N)c(C(=O)NCc2ccc3c(c2)OCO3)cc2c(=O)n3cccc(C)c3nc21	none
CN(C)S(=O)(=O)c1ccc(C(=O)Nc2nc(-c3cccs3)cs2)cc1	KLK7 zymogen act 46.9 | KLK7 act conf 26.8 | EDANS interfere 128.8
O=C(OCc1cn(Cc2cccc(F)c2F)nn1)N1CCCC1	none
C=CCN(CC#Cc1ccccc1)Cc1ccc(OC)cc1OC	none
C=CCOC(=O)COc1ccc2c(C)c(C)c(=O)oc2c1	KLK7 zymogen act 15 | KLK7 act conf inactive | EDANS interfere 14
COc1cc2c(OC)cccc2cc1C(=O)O	KLK7 zymogen act 18 | KLK7 act conf inactive | EDANS interfere 8.5
Cc1cnnc2c1-c1nonc1CC2	none
CCC1=C(CC2NCCc3ccccc32)CC2c3cc(OC)c(OC)cc3CCN2C1 (stereo not drawn)	KLK7 zymogen act 19 | KLK7 act conf inactive | EDANS interfere inactive
CCN(C(=O)COC(=O)c1cc(-c2ccc(C)o2)nc2ccccc12)C1CCS(=O)(=O)C1 (stereo not drawn)	KLK7 zymogen act 174.2 | KLK7 act conf 202.2 | EDANS interfere 186.8
Cc1ccc(NC(=O)C(c2ccccc2)N2CCN(CC(=O)NC3CC3)CC2)cc1 (stereo not drawn)	none
O=C(OC12CCCN(C1)/C(=C/c1ccccc1)C2)c1ccc(Cl)cc1 (stereo not drawn)	none
C=CCn1c(COc2ccc(C)cc2)nnc1SCC(=O)c1ccc(-c2ccccc2)cc1	none
O=C(Cn1nc(-c2ccccc2)ccc1=O)NCCc1cccc(F)c1	none
COc1ccc(C2CC(c3ccccc3)=NN2c2ccc(S(N)(=O)=O)cc2)cc1OC (stereo not drawn)	none
c1ccc(-c2nn3c(-c4ccccc4)nnc3o2)cc1	none
CCNC(=O)O[C@@H]1C=C[C@@H](C#Cc2ccc(C(C)(C)C)cc2)O[C@@H]1COC(C)=O	none
COCCN(C(=O)c1ccc(-c2ccc(Cl)cc2)o1)c1c(N)n(Cc2ccccc2)c(=O)[nH]c1=O	KLK7 zymogen act 39 | KLK7 act conf 29 | EDANS interfere 30
CNc1nc(-c2ccccc2)cc(C)c1S(C)(=O)=O	KLK7 zymogen act 20 | KLK7 act conf inactive | EDANS interfere inactive
CCc1cc(=O)oc2cc(C)cc(OCC(=O)N3CCC(C(=O)O)CC3)c12	KLK7 zymogen act 16 | KLK7 act conf 19 | EDANS interfere 19
CN1c2ccccc2-c2nc3ccccc3n2C1c1cccs1 (stereo not drawn)	KLK7 zymogen act 40 | KLK7 act conf inactive | EDANS interfere inactive
Cc1oc2c(CN3CCCC3)c(O)ccc2c(=O)c1Oc1ccccc1Br	KLK7 zymogen act 83 | KLK7 act conf 56 | EDANS interfere 76
O=C(Nc1ccccc1OC(=O)c1ccc(Cl)cc1)c1ccc(Cl)cc1	none
O=S(=O)(Nc1ccc(-c2nc3cccnc3s2)cc1)c1cc(F)ccc1F	KLK7 zymogen act 16 | KLK7 act conf 20 | EDANS interfere 21
Cc1cccc(OCCCC(=O)Nc2ccc(N(C)C)cc2)c1	none
Cc1ccc(-c2c(NC(=O)C3CC3)nc3ncccn23)cc1	KLK7 zymogen act 23 | KLK7 act conf 30 | EDANS interfere 35
O=c1oc2cc(O)ccc2cc1-c1ccccc1	KLK7 zymogen act 71.7 | KLK7 act conf 65.8 | EDANS interfere 77.0
